Calls of active or inactive are those of the source. Where a call stands in place of a potency, no number is given. Calls follow the shape of the dose curve; as a rule, active = well fitted inhibition curve with a large enough effect; inconclusive = small, poorly fitted or top-dose-only effect; inactive = no such curve, though single readings can be large or run the other way.
Experiment: qHTS assay for measurement of the activity of small molecule inhibitors on Zika virus induced Caspase-3 activity in human astrocytoma cells (AID 1224859)
Details: SNB-19 ZIKV-induced caspase-3/7, luminescence, 6 h; series mostly up to 45.7 µM
Source text: National Center for Advancing Translational Sciences [NCATS]
Johns Hopkins University School of Medicine
Increase in the Caspase-3 activity indicates an activation of apoptosis cell death pathway caused by Zika virus infection in certain types of neuronal cells including human neural progenitor cells (hNPCs), astrocytes, and astrocytoma cell line (SNB-19). This cell-based caspase-3 activity assay measures the increased caspase-3 activity in the astrocytoma cell line (SNB-19) after a 6-hour Zika virus infection with a luminescence readout. A decrease in the luminescence signal in this assay by small molecule treatment indicates an inhibitory effect of that small molecule on the Zika virus induced caspase-3 activity that may correlate with its effect on reduction of Zika virus caused cell death.
The medium for SNB-19 cells is composed of RPMI 1640 (ATCC, Cat.# 30-2001), 10% fetal bovine serum (FBS) (GE healthcare Life Sciences, Cat.# SH30071.03), and 1% Pen/Strep (Gibco, Cat.# 15140-122). A Caspase-Glo 3/7 assay kit (catalog number G8092; Promega, Madison, WI) was used to detect caspase-3 activity induced by Zika virus infection in human cells. The reagent mixture was reconstituted as described in the protocol from the manufacturer. Polystyrene tissue culture treated and PDL coated white plates were obtained from Greiner Bio-One (Monroe, NC). Cells were seeded in 384- or 1536-well assay plates and cultured at 37 C with 5% CO2 for 16 to 20 hours. The typical cell seeding density in the 1536-well plate assay is 250 cells/well in 3ul medium for SNB-19 cells in tissue culture treated plates. Compounds were added to cells and incubated for one hour before addition of ZIKV solution to cells (2 FFU/cell). After incubation at 37 C with 5% CO2 for 6 hours, the reagent mixture of Caspase-Glo 3/7 assay kit was added to each well, followed by incubation at room temperature for 30 minutes. The luminescence intensity of the assay plates was measured using a ViewLux plate reader (PerkinElmer). Data were normalized by using the cell-containing wells without ZIKV as a negative control (0% induction of caspase 3/7 activity) and wells containing ZIKV infected cells (Caspase-3 activity induced) as a positive control (100% induction of caspase 3 activity). The percentage inhibitions of the increased Caspase-3 activity by small molecule inhibitors were then calculated.
In the case of `C=CCn1c(=O)c2cnc(Nc3ccc(N4CCN(C)CC4)cc3)nc2n1-c1cccc(C(C)(C)O)n1`, the Potency is reported as “inactive”. With `CC=CC1=C(C(=O)O)N2C(=O)[C@H](NC(=O)[C@H](N)c3ccc(O)cc3)[C@@H]2SC1` the Potency was “inactive”. For `CCCn1c(=O)c2[nH]c(-c3cnn(Cc4cccc(C(F)(F)F)c4)c3)nc2n(CC)c1=O`, the Potency was “inactive”. With `COc1cc2c(Oc3ccc(NC(=O)C4(C(=O)Nc5ccc(F)cc5)CC4)cc3F)ccnc2cc1OCCCN1CCOCC1` the Potency was “inactive”. In the case of `CCN(CC)CCCCNc1ncc2cc(-c3cc(OC)cc(OC)c3)c(NC(=O)NC(C)(C)C)nc2n1`, the Potency is reported as “inactive”. With `O=C(NC1CCNCC1)c1[nH]ncc1NC(=O)c1c(Cl)cccc1Cl` the Potency was “inactive”. With `CC(C)c1nn(-c2c(Cl)cccc2Cl)c2nc(Cc3ccc(OCCO)cc3)[nH]c(=O)c12` the Potency was “inactive”. In the case of `COc1cc2c(Oc3ccc(-c4cnc(Nc5ccc(F)cc5)n(C)c4=O)cc3F)ccnc2cc1OCCCN1CCOCC1`, the Potency is reported as “inactive”. For `COc1cc2c(cc1-c1c(C)noc1C)ncc1[nH]c(=O)n([C@H](C)c3ccccn3)c12`, the Potency was “inactive”. With `C[C@]12CC[C@H](O)CC1=CCC1C2CC[C@]2(C)C(n3cnc4ccccc43)=CCC12` (stereo not given in full) the Potency was “inactive”. With `Cc1cn2cc(C(=O)N(C)CCO)cc(N[C@@H]3CCOc4cccc(C)c43)c2n1` the Potency was “inactive”. For `Nc1cc(C(F)(F)F)c(-c2cc(N3CCOCC3)nc(N3CCOCC3)n2)cn1`, the Potency was “inactive”. With `COc1cc(OC2CCN(C)CC2)ccc1Nc1ncc2c(n1)n(C1CCCC1)c(=O)n2C` the Potency was “inactive”. With `C1=CCOCc2cc(ccc2OCCN2CCCC2)Nc2nccc(n2)-c2cccc(c2)OCC1` the Potency was “inactive”. With `Cc1[nH]nc2ccc(-c3cncc(OC[C@@H](N)Cc4ccccc4)c3)cc12` the Potency was “inactive”. For `C[C@H]1C[C@@H]2[C@@H]([C@@H](O)C[C@@]3(C)[C@H]2CC[C@]3(O)C(=O)CO)[C@@]2(C)C=CC(=O)C=C12`, the Potency was “inactive”. With `Cc1nc2ccc(CN(C)c3ccc(C(=O)N[C@@H](CCC(=O)O)C(=O)O)s3)cc2c(=O)[nH]1` the Potency was “inactive”. With `CC(C)(O)CCc1ccc(OCc2cc(-c3cccc(OC(F)F)c3)c3ncccc3c2)cc1` the Potency was “inactive”. With `CN1CCN(Cc2ccc(NC(=O)Nc3ccc(Oc4cc(NC(=O)C5CC5)ncn4)cc3)cc2C(F)(F)F)CC1` the Potency was “inactive”. With `CN(C)Cc1c(C(=O)NCCOc2ccc(C(=O)NO)cc2)oc2ccccc12` the Potency was “inactive”. For `CN(C)CC(C)(C)CNc1nn2c(-c3ccccc3)nnc2cc1C1CCC1`, the Potency was “inactive”. For `CN1CCC(CNc2ccc3ncc(-c4cccc(OC(F)(F)F)c4)n3n2)CC1`, the Potency was “inactive”. For `Cc1cn2c(-c3cn[nH]c3)cnc2c(Nc2ccc(C(=O)N3CCNCC3)cc2F)n1`, the Potency was “inactive”. With `COCCn1c2c([n+](Cc3cnccn3)c1C)C(=O)c1ccccc1C2=O` the Potency was 1320 nM (active). For `Cn1c2cc(S(C)=O)sc2c2cnn(Cc3cccc(N)c3)c(=O)c21` (stereo not given), the Potency was “inactive”. For `CC(C)c1ccccc1Cc1cc(C(=O)Nc2ccc(S(=O)(=O)c3ccccc3C(C)(C)C)cc2)c(O)c(O)c1O`, the Potency was “inactive”. In the case of `Cc1ccc(S(=O)(=O)Nc2cc(Cl)ccc2C(=O)Nc2nc(-c3ccccc3)cs2)cc1`, the Potency is reported as “inactive”. With `Cc1cc(Nc2cc(NC(=O)c3c(Cl)cccc3Cl)ccn2)nc(N)n1` the Potency was “inactive”. In the case of `CC(=O)Nc1sc2c(c1-c1nc3ccccc3s1)CNC2`, the Potency is reported as “inactive”. For `O=C(Nc1nc2cccc(-c3ccc(CN4CCS(=O)(=O)CC4)cc3)n2n1)C1CC1`, the Potency was “inactive”. For `CC(C)(O)c1cc2nc(-c3cnc(N)nc3)nc(N3CCOCC3)c2s1`, the Potency was “inactive”. In the case of `NC1(Cc2ccc(Cl)cc2)CCN(c2ncnc3[nH]ccc23)CC1`, the Potency is reported as “inactive”. With `N#CCNC(=O)c1ccc(-c2ccnc(Nc3ccc(N4CCOCC4)cc3)n2)cc1` the Potency was “inactive”. With `CC(C)c1cnn2c(NCc3ccccc3)cc(N[C@@H](CO)[C@H](O)CO)nc12` the Potency was “inactive”. With `CCC(=C(c1ccccc1)c1ccc(OCCN(C)C)cc1)c1ccccc1` the Potency was “inactive”. For `NC(=O)Nc1cc(-c2cccc(F)c2)sc1C(=O)N[C@H]1CCCNC1`, the Potency was “inactive”. In the case of `c1ccc2c(CCNc3ccc(Nc4ccncc4)cc3)c[nH]c2c1`, the Potency is reported as “inactive”. In the case of `O=C(O)CCCc1c[nH]c2ccccc12`, the Potency is reported as “inactive”. In the case of `CN(C)CCCN=c1c2ccccc2n(C)c2[nH]c(=O)n(C)c(=O)c12`, the Potency is reported as “inactive”. For `COC(=O)C1=C(C)NC(C)=C(C(=O)OCCN2CCN(C(c3ccccc3)c3ccccc3)CC2)C1c1cccc([N+](=O)[O-])c1` (stereo not given), the Potency was “inactive”.

Reference: PubChem BioAssay (NCATS)
Potency is read from the fitted curve at half-maximal effect.
